Screens from PubChem BioAssay.
MRP reversal: reverses drug resistance mediated by MRP. differential viability (reversal), % at 10 µM. actives 0.04% (n = 85,000). H69AR cells + 2 uM doxorubicin, CellTiter-Glo, 72 h;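 active = viability drop by adding the cancer drug above about 55%, with treated viability meeting a 40% cutoff, limit read from the data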;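 note: larger differential means the compound sensitizes cells more to doxorubicin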
CYP2C19 inhib: inhibitors of human CYP2C19; CYP2C19 Supersomes, luciferin-H EGE luminescence, 30 min; inhibition, % at 5 µM; actives 21% (n = 96,000);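 active = CYP2C19 inhibition above a set limit at 5 µM in the primary screen, cut at about 50% in these data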
CYP2C9 act: CYP2C9 (human) activation; activation factor at 5 µM; AID 1024; actives 1.4% (n = 96,000); recombinant CYP2C9, luciferin-H conversion, luminescence; hits give high values; factor 1 = untreated enzyme, 0 = blocked; P11712;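 active = activation factor of 2 or more for CYP2C9 at a 5 µM dose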
Target sequence (P11712 whole entry, looked up): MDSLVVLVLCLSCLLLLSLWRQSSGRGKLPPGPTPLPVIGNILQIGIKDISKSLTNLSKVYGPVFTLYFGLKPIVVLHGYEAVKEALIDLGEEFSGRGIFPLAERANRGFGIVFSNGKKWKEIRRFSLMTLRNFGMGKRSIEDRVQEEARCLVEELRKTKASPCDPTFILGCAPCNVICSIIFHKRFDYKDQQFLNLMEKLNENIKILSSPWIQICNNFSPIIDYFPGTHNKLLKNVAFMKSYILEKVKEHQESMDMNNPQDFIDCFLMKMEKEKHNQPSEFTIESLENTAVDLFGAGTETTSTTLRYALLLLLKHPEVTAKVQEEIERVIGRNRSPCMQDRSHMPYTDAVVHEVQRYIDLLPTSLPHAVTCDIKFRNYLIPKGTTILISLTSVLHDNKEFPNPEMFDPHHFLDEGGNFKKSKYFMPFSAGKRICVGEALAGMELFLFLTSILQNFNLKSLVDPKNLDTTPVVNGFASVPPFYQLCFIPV
MRP1 act: activators of MRP-1 | AID 799 | H69AR cells + doxorubicin, viability rescue, CellTiter-Glo | viability increase, % at 10 µM | actives 0.61% (n = 140,000);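 active = viability gain under doxorubicin at or above a set limit, the compound median plus 3 SD, cut at about 4.7% in these data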;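 note: MRP-1 overexpressing cells given doxorubicin 25 µM after compound pretreatment; 18-22 h compound pretreatment then 72 h with doxorubicin before readout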
CYP2C9 inhib: blocks human cytochrome P450 2C9 | P11712 | CYP2C9 Supersomes, luciferin-H conversion, luminescence | inhibition, % at 5 µM | actives 20% (n = 96,000);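 active = blocking of liver enzyme CYP2C9 beyond about 50% at 5 µM, limit read from the data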
CYP2C19 act: cytochrome P450 2C19 (human) activation. P33261. recombinant CYP2C19, luciferin-H EGE luminescence; hits give high values; 0 = fully inhibited enzyme, 1 = untreated enzyme. activation factor at 5 µM. 96,000 tested, under 10 active. AID 1025;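 active = activation factor of at least 2 at 5 µM in the primary screen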
Large screens that a line does not name were inactive. Most compounds without a hit are left out; they make up all but 21% or so of the library.

Cc1ccc(C(=O)C(C)Oc2cccc(NC(=O)c3ccco3)c2)cc1 (stereo not given)	none (no result: CYP2C19 inhib, CYP2C9 act, CYP2C9 inhib, CYP2C19 act)
COc1ccc(CCC(=O)N2CCc3ccccc32)cc1	CYP2C19 inhib 59.7
Cc1cc(C)c2cc(C#N)c(N3CCCC3)nc2c1	none
CC(=O)Nc1ccc(OCC(=O)c2ccc(C)cc2C)cc1	CYP2C19 inhib 72
CN(C)C(=O)c1ccccc1Sc1ccc(Cl)cc1Cl	CYP2C19 inhib 95, CYP2C9 inhib 58 (no result: MRP reversal)
COc1ccc(S(=O)(=O)N2CCCCCC2)cc1N(C)S(=O)(=O)c1ccc(Cl)cc1	none (no result: MRP reversal)
O=C(CN1CCSCC1)N/N=C/c1ccc(F)c(F)c1	none
C=CCn1c(C)cc(C(=O)CSc2n[nH]c(N)n2)c1C	CYP2C9 act 2.6
O=[N+]([O-])c1cc(C(F)(F)F)ccc1NCCOc1ccccc1	none (no result: MRP reversal, CYP2C19 inhib, CYP2C9 act, CYP2C9 inhib, CYP2C19 act)
COc1ccnc(N=CNOCc2ccc(F)cc2Cl)c1C#N	none
COC(=O)c1c(C(=O)OC)n(CCCN)c2ccc(C)cc12	none
Cc1ccc2cc(CN(CCCO)S(=O)(=O)c3cccc4nsnc34)c(=O)[nH]c2c1	CYP2C9 inhib 100
C=C(C)Cn1c(N2CC(C)CC(C)C2)nc2c1c(=O)[nH]c(=O)n2C (stereo not given)	none (no result: CYP2C19 inhib, CYP2C9 act, MRP1 act, CYP2C9 inhib, CYP2C19 act)
Cc1ccc(SCCC(=O)NCCSCc2ccccc2C)cc1	CYP2C9 inhib 80.9 (no result: MRP reversal)
COc1ccc(NC(=O)CSc2nc3ccccc3c3nc4ccccc4n23)cc1	none (no result: MRP reversal, CYP2C19 inhib, CYP2C9 act, CYP2C9 inhib, CYP2C19 act)
O=C(c1ccccc1F)N1CCN(c2ccccc2F)CC1	CYP2C19 inhib 68
CCOc1cc(CNc2ccccc2)cc(Br)c1OCc1ccc(F)cc1	CYP2C9 inhib 51 (no result: MRP reversal)
O=C(Cn1c(-c2cncs2)nc2ccccc21)NCc1ccccc1	CYP2C19 inhib 80
Cc1nc(-c2ccccc2O)n(-c2ccccc2)n1	CYP2C19 inhib 53, CYP2C9 inhib 68
Cc1ccc([N+](=O)[O-])cc1NC(=S)NC(=O)C(C)(C)C	CYP2C19 inhib 59, CYP2C9 inhib 82 (no result: MRP reversal)
Cc1ccc(CNC(=O)c2c(C)cc(=O)oc2C)cc1	CYP2C9 inhib 51
COc1ccc(-n2c(C)c(C(C)=O)c(C(C)=O)c2C)cc1	none
Cc1noc(C)c1C(=O)NCCc1ccccc1	none
Cc1ccc(C(=O)N2CCCC(c3nc4c(nnn4Cc4ccccc4)c(=O)[nH]3)C2)cc1 (stereo not given)	none (no result: MRP reversal)
CCCCC(=O)NC(Nc1cc(C)ccn1)(C(=O)OCC)C(F)(F)F (stereo not given)	CYP2C19 inhib 71.8
CC1(C)C(=O)C2(C(=O)NCc3ccccc3)CCC1C2 (stereo not given)	CYP2C19 inhib 70
Cc1ccc(NC(=O)C2CCCO2)cc1[N+](=O)[O-] (stereo not given)	none (no result: MRP reversal, CYP2C19 inhib, CYP2C9 act, CYP2C9 inhib, CYP2C19 act)
CCOC(=O)c1cccc(NC(=O)C2(S(=O)(=O)c3ccc(C)cc3)CC2)c1	none (no result: MRP reversal, CYP2C19 inhib, CYP2C9 act, CYP2C9 inhib, CYP2C19 act)
Cc1ccc(Nc2nc(N)nc(CSc3ncccn3)n2)cc1	none (no result: MRP reversal)
CCc1ccc(C(=O)COc2ccc(NC(C)=O)cc2)cc1	CYP2C19 inhib 88, CYP2C9 inhib 77 (no result: MRP reversal)
Cc1sc2nc(CSCC(=O)Nc3ccccc3C#N)[nH]c(=O)c2c1C	none (no result: MRP reversal, CYP2C19 inhib, CYP2C9 act, CYP2C9 inhib, CYP2C19 act)
CC1Cc2ccccc2N1C(=O)CSc1nnc(-c2ccc(S(=O)(=O)N3CCOCC3)cc2)n1C (stereo not given)	none (no result: MRP reversal, CYP2C19 inhib, CYP2C9 act, CYP2C9 inhib, CYP2C19 act)
COc1ccc(-n2ncc3c(NCc4ccccn4)ncnc32)cc1	CYP2C19 inhib 61, CYP2C9 inhib 53
CC(C)Cc1cc(C(=O)NCc2ccco2)no1	none (no result: CYP2C19 inhib, CYP2C9 act, MRP1 act, CYP2C9 inhib, CYP2C19 act)
CCC(CC)C(=O)Nc1cccc(-c2nc3ccccc3o2)c1	CYP2C19 inhib 58.6, CYP2C9 inhib 65.6
Cc1sc(NC(=O)CSc2nnc(C)c(=O)[nH]2)c(C#N)c1C	CYP2C9 inhib 97.4
CN1CCOc2cc(S(=O)(=O)Nc3ccc(F)cc3)ccc21	CYP2C19 inhib 87.0, CYP2C9 inhib 59.7
CSc1cccc(NC(=O)CN(c2cccc(C)c2)S(C)(=O)=O)c1	CYP2C19 inhib 72.5, CYP2C9 inhib 62.0
Cc1ccc(-c2cc(-c3ccc(Cl)cc3)c(C#N)c(N)n2)o1	CYP2C19 inhib 75.4, CYP2C9 inhib 57.3
